Shown are actives, neighbours in structure and some others; about 3% of the full set was active somewhere.
TRAIL sens C8: viability loss with TRAIL in NB7+C8 cells, primary screen, TRAIL sensitizer project, cell-based, ATPlite luminescence; inhibition (viability loss, TRAIL sensitization), % at 10 µM; AID 624354, 2012; actives 1% (n = 360,000);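 active = compounds causing at least 50% loss of cell viability in the single-dose screen, relative to plate controls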
SENP8 block-1: human SENP8 protease inhibitors, primary screen, biochemical, fluorescence, Nedd8 protein substrate, uHTS | inhibition, % at 20 µM | actives 0.64% (n = 360,000) | recombinant SENP8; in the data active = inhibition mostly above about 40%, no sharp cut-off; inactive = mostly below about 27%
PPC-1+TRAIL kill: compounds killing PPC-1 cancer cells with TRAIL present, primary screen, TRAIL potentiator project, ATPLite luminescence, uHTS; cell killing (% activity), % at 4 µM or 5 µM; actives 0.41% (n = 220,000); AID 1443, 2008; PPC-1 cells + TRAIL, ATPLite viability luminescence;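 active = cell killing above 50% in the first pass at 4 µM, then a duplicate retest at 5 µM averaging 50% or more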
SENP6 block: SENP6 protease inhibitors, primary screen, biochemical, luminescence, uHTS. AID 2599, 2010. actives 1.8% (n = 330,000). inhibition, % at 10 µM. Recombinant SENP6 catalytic domain, aminoluciferin luminescence;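 active = inhibition above about 50% at the single tested dose, limit read from the data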
Target sequence (Q9GZR1 628-1112 limits assumed): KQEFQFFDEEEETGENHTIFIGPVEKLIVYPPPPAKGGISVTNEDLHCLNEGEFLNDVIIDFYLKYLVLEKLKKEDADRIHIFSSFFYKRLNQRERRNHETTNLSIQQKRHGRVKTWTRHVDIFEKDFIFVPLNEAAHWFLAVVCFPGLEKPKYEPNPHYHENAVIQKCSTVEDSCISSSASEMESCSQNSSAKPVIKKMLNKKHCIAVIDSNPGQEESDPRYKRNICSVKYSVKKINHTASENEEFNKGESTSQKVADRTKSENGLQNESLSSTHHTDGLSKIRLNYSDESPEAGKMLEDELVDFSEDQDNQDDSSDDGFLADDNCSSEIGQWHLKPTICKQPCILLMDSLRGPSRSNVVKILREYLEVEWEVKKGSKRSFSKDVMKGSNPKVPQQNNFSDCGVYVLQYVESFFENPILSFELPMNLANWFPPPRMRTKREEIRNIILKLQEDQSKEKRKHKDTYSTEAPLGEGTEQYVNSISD
SENP8 block-2: SENP8 protease inhibitors, primary screen, biochemical, luminescence; AID 2540, 2010; purified SENP8, Z-RLRGG-aminoluciferin cleavage; inhibition, % at 10 µM; Sentrin-specific protease 8 (Homo sapiens), Q96LD8; actives 1.2% (n = 330,000); in the data active = inhibition above about 50%
SENP7 inh: SENP7 protease inhibitors, primary screen, biochemical, luminescence, uHTS; inhibition, % at 5 µM; Sentrin-specific protease 7 (Homo sapiens), Q9BQF6; actives 1.5% (n = 330,000); recombinant SENP7, Z-RLRGG-aminoluciferin luminescence, 40 min;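 active = inhibition above about 50% at the single test dose, limit read from the data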
SENP8 conf: SENP8 protease inhibitors, retest, confirmation, biochemical, luminescence, single concentration; shares compounds with SENP7 inh; Recombinant SENP8, Z-RLRGG-aminoluciferin luminescence, 60 min; inhibition, % at 12.5 µM; actives 40% (n = 6,200);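 active = mean inhibition across replicates above about 50%, limit read from the data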
SENP6 conf: SENP6 protease inhibitors, confirmation, biochemical, luminescence, single concentration. shares compounds with SENP7 inh. recombinant SENP6, Z-RLRGG-aminoluciferin luminescence. inhibition, % at 12.5 µM. actives 58% (n = 6,200). AID 488915, 2010
SENP7 conf: SENP7 protease inhibitors, retest, confirmation, biochemical, luminescence, single concentration; shares compounds with SENP7 inh; recombinant SENP7, Z-RLRGG-aminoluciferin luminescence, 40 min; inhibition, % at 12.5 µM; actives 69% (n = 6,200); AID 488917, 2010
Casp3 select: caspase-3 protease inhibitors, confirmation, selectivity assay for SENP inhibitor project, biochemical, single concentration | shares compounds with SENP7 inh | purified caspase-3, Z-DEVD-aminoluciferin luminescence, 60 min | inhibition, % at 12.5 µM | actives 60% (n = 6,200) | AID 488918, 2010;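 active = mean inhibition above about 50%, limit read from the data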
SENP luc ctr: counter-screen for SENP inhibitors: luminescence interference; shares compounds with SENP7 inh; Pre-incubated SENP8/Z-RLRGG-aminoluciferin, luciferase luminescence interference; inhibition, % at 12.5 µM; actives 39% (n = 6,200); AID 488919;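 active = mean inhibition above about 50% when retested at one dose, limit read from the data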
Of the large screens only hits and unclear results are named; the others gave an inactive call (follow-up assays come after a bar, where shown).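 Rule for the calls, unless noted: active = mean inhibition above about 50% in the one-dose retest (limit read from the data); inactive = the rest.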

COc1ccc(-n2nnnc2SCC(=O)Nc2nnc(C)s2)cc1OC	SENP7 inh 95 | SENP8 conf inactive | SENP6 conf inactive | SENP7 conf inactive | Casp3 select inactive | SENP luc ctr inactive
COc1cc(CNc2ncnc3c2ncn3[C@H]2CN(Cc3ccccc3)C[C@@H](COC(C)=O)O2)cc(OC)c1OC	none (no result: PPC-1+TRAIL kill, SENP6 block, SENP8 block-2, SENP7 inh)
O=C(c1ccc(F)cc1)c1cc2ccccc2o1	SENP6 block 84, SENP8 block-2 51, SENP7 inh 67 | SENP8 conf inactive | SENP6 conf inactive | SENP7 conf 84 | Casp3 select 57 | SENP luc ctr inactive
CC1CCN(S(=O)(=O)c2ccc3c(c2)N(CC(=O)NCCCN2C(C)CCCC2C)C(=O)CO3)CC1 (centres undefined)	none (no result: PPC-1+TRAIL kill)
COc1nsnc1NS(=O)(=O)c1ccc(NC(=S)NC(=O)c2ccncc2)cc1	none
Cc1ccc(C(=O)Nc2nc(C)c(C)s2)o1	SENP6 block 74, SENP8 block-2 58, SENP7 inh 79 | SENP8 conf inactive | SENP6 conf 72 | SENP7 conf 92 | Casp3 select 91 | SENP luc ctr 75
Fc1ccccc1CSc1nc2ccccc2[nH]1	SENP6 block 83, SENP8 block-2 79, SENP7 inh 85 | SENP8 conf 86 | SENP6 conf 85 | SENP7 conf 96 | Casp3 select 83 | SENP luc ctr 86
CCOC(=O)N1N=C(c2ccc(OC)cc2)CC1(O)C(F)(F)F (centres undefined)	none
CCN(CC(=O)Nc1c(F)cccc1F)C(=O)C1CC1	none (no result: PPC-1+TRAIL kill)
O=[N+]([O-])c1cc(-c2cnc3ccccc3n2)ccc1Cl	SENP7 inh 50.7 | SENP8 conf inactive | SENP6 conf inactive | SENP7 conf inactive | Casp3 select inactive | SENP luc ctr inactive
O=C(COC(=O)c1ccc[nH]c1=O)c1ccc(Cl)s1	none
COc1ccc(-c2noc(CCC(=O)Nc3cccnc3)n2)cc1	none (no result: PPC-1+TRAIL kill)
O=C(NNC(=O)c1cc2ccccc2o1)c1ccc(Cl)cc1	none
Cc1ccc(C)c(NC(=O)c2cc(-c3cc(C)ccc3O)n[nH]2)c1	SENP7 inh 66 (no result: PPC-1+TRAIL kill) | SENP8 conf inactive | SENP6 conf inactive | SENP7 conf 82 | Casp3 select inactive | SENP luc ctr inactive
COc1ccccc1C1CCN(C(=O)c2ccc(C(C)(C)C)cc2)CC1	none (no result: PPC-1+TRAIL kill)
CCOc1ccc(-c2cc(N3C(=O)Nc4ccccc4N3O)on2)cc1	TRAIL sens C8 55.5, SENP6 block 54.1 | SENP8 conf inactive | SENP6 conf inactive | SENP7 conf 78.9 | Casp3 select 77.4 | SENP luc ctr 66.7
COc1ccc(-n2c(-c3ccc(Br)cc3)c[n+]3c2CCc2ccccc2-3)cc1	none
Clc1ncccc1-c1nnn(-c2ccccc2)n1	SENP6 block 91, SENP8 block-2 86, SENP7 inh 89 | SENP8 conf 88 | SENP6 conf 90 | SENP7 conf 99 | Casp3 select 92 | SENP luc ctr 88

Screening results deposited in PubChem by Sanford-Burnham Center for Chemical Genomics.
